Source: PubChem BioAssay (NCI)
This is part of a sample that, as a whole, favours compounds with a hit. Of some 83,000 tested, about 20% had one in any assay.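 Single-concentration screen, 48 h exposure, 96-well plates. Endpoint: percent growth. Below 10 = active.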 A number with no mark means an inactive call. The source made the active and inactive calls.

Experiments:
Test in all cases: NCI-60 one-dose screen, 48 h (100 = growth as untreated, 0 = no growth, -100 = all killed)
Conditions in all cases: 10 µM
SR leukemia = tested on: SR leukemia
RPMI-8226 leukemia = tested on: RPMI-8226 leukemia
OVCAR-8 ovarian = tested on: OVCAR-8 ovarian
OVCAR-5 ovarian = tested on: OVCAR-5 ovarian
OVCAR-4 ovarian = tested on: OVCAR-4 ovarian
SK-OV-3 ovarian = tested on: SK-OV-3 ovarian
IGROV1 ovarian = tested on: IGROV1 ovarian
OVCAR-3 ovarian = tested on: OVCAR-3 ovarian
HS 578T breast = tested on: HS 578T breast
NCI/ADR-RES ovarian = tested on: NCI/ADR-RES ovarian
T-47D breast = tested on: T-47D breast
BT-549 breast = tested on: BT-549 breast
MDA-MB-435 melanoma = tested on: MDA-MB-435 melanoma
SW-620 colon = tested on: SW-620 colon
MCF7 breast = tested on: MCF7 breast
HCT-116 colon = tested on: HCT-116 colon
HCC-2998 colon = tested on: HCC-2998 colon
KM12 colon = tested on: KM12 colon

Compound	growth (SR leukemia)	growth (RPMI-8226 leukemia)	growth (OVCAR-8 ovarian)	growth (OVCAR-5 ovarian)	growth (OVCAR-4 ovarian)	growth (SK-OV-3 ovarian)	growth (IGROV1 ovarian)	growth (OVCAR-3 ovarian)	growth (HS 578T breast)	growth (NCI/ADR-RES ovarian)	growth (T-47D breast)	growth (BT-549 breast)	growth (MDA-MB-435 melanoma)	growth (SW-620 colon)	growth (MCF7 breast)	growth (HCT-116 colon)	growth (HCC-2998 colon)	growth (KM12 colon)
CCCCc1ccc(NC(=O)N(CCCl)N=O)cc1	30.9%	98.6%	96.7%	104%	108%	95.3%	97.2%	105%	111%	115%	112%	85.4%	92%	93%	92.7%	97.1%	117%	94.3%
COc1ccc(NC(=O)c2sc3nc4c(cc3c2N)C(O)CCC4)cc1 (stereo not drawn)	67.6%	103%	101%	104%	95.6%	112%	106%	104%	112%	102%	93.9%	97.4%	84.6%	95.8%	89.6%	104%	113%	98%
CC1=CC2OC34COC3CC(OC(=O)C(F)(F)F)C4(C)C2(C)CC1 (stereo not drawn)	99.3%	101%	106%	101%	103%	102%	119%	118%	97.7%	105%	94.2%	95.9%	101%	103%	93.7%	96.6%		105%
CC(=O)[C@H]1CC[C@H]2[C@@H]3CC[C@@H]4CC=C(C=O)C[C@]4(C)[C@H]3CC[C@]12C	73.5%	58.1%	97.8%	96.9%	99%	95.8%	89.4%	107%	106%	87.5%	85.6%	85.8%	97.3%	106%	81.1%	87%	89.5%	104%
COc1cc(CSc2nc3ccc(Cl)cc3c(=O)n2Cc2ccccc2)cc(OC)c1OC	23.1%	68.7%	53%	46.7%	52%	24.4%	35.3%	-0.909% (active)	30.5%	14%	33.9%	21.7%	1.84% (active)	28.7%	14.3%	20.8%	50.1%	23.7%
O=C(NNC(=O)c1ccncc1)Nc1ccc([N+](=O)[O-])cc1	91.9%	102%	105%	108%	108%	104%	120%	103%	107%	96.4%	90.8%	121%	94.1%	100%	109%	110%	106%	104%
COc1cc(-c2cc(-c3ccc(C)cc3)nc3nc(N)[nH]c(=O)c23)ccc1Oc1ccnc2cc(Cl)ccc12	50.9%	60.1%	79.5%	115%	66.3%	95.3%	77.9%	84.1%	91.2%	100%	69.6%	112%	85.3%	98.2%	51.2%	88.8%	79.5%	67%
CCC(OC(=O)CC(C)C)c1ccccc1 (stereo not drawn)	101%	105%	93.4%	104%	112%	102%	111%	107%	104%	98.8%	84.5%	101%	104%	105%	94.3%	107%	101%	107%
